Consider 23 compounds from PubChem BioAssay (NCATS).

The target in test [1] is Thyrotropin receptor (Homo sapiens) (UniProt P16473). The test can be described thus: qHTS Assay for Antagonists of the Thyroid Stimulating Hormone Receptor (AID 488980). Note: 0% is about no effect. Particulars: TSHR-expressing cells, cAMP antagonist read-out; series mostly up to 57.5 µM. In a few lines:
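HEK293 cells transfected with human TSHR, suspended in HEPES-buffered HBSS with 70 uM RO 20-1724, were treated with compounds plus TSH at EC80 (4 nM final). cAMP was measured by competitive HTRF (cryptate anti-cAMP antibody, cAMP-d2 acceptor).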
(In general: Quantitative high-throughput screening tests each substance at several concentrations.)

The target of test [2] is D(1A) dopamine receptor (Homo sapiens) (UniProt P21728). Nature of the test: HTS Assay for Allosteric Agonists of the Human D1 Dopamine Receptor: Primary Screen for Agonists (AID 488981). Note: 0% is about no effect. As to conditions: Inducible HEK293 T-REx D1 cells, calcium-flux fluorescence, 180 s kinetic; series mostly up to 41.8 µM. In a few lines: (§1)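 Calcium flux in an inducible, force-coupled HEK293 Trex D1 line (overnight at 30 C): agonist mode is the 180 s kinetic read after compound; potentiator mode is the following 180 s read after dopamine at EC20.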
D(1A) dopamine receptor (Homo sapiens), sequence (P21728 whole entry, looked up): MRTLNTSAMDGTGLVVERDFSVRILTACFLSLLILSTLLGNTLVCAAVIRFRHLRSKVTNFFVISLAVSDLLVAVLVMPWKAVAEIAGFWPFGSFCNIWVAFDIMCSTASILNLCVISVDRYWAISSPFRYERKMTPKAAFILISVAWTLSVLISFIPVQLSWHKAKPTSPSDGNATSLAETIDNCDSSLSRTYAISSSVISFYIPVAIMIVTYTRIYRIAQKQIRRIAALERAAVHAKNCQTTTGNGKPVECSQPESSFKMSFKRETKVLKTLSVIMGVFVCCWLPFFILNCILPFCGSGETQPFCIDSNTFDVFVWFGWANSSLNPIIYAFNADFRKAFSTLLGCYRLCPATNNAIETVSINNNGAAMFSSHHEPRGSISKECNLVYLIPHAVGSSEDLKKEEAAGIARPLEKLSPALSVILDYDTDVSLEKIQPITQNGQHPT

For test [3] the target is unchanged. The test can be described thus: HTS Assay for Allosteric Agonists of the Human D1 Dopamine Receptor: Primary Screen for Potentiators (AID 488982). Note: 0% is about no effect. Particulars: HEK293 T-REx D1 inducible cells, calcium flux, kinetic fluorescence; series mostly up to 8.37 µM. In a few lines: as §1
For test [4] the target is unchanged. Nature of the test: HTS Assay for Allosteric Agonists of the Human D1 Dopamine Receptor: Primary Screen for Antagonists (AID 488983).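 Note: calcium flux response to an EC80 dopamine challenge measured with no-wash dye; % is set by controls: 0 for no effect and ±100 for the full control effect; nearly all actives have a fitted effect of over 65% in size.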 Particulars: D1 receptor cell assay, antagonist mode, qHTS titration; series mostly up to 41.8 µM. In a few lines: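 Tetracycline-induced HEK293 T-REx cells expressing force-coupled D1 were plated overnight at 30 C, dye-loaded for calcium, and read kinetically. Compounds were pinned in, then an EC80 dopamine challenge followed after 180 s to reveal antagonism.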

Test [5] is described as follows: Validation screen for small molecules that induce genotoxicity in human embryonic kidney (HEK293T) cells expressing luciferase-tagged ELG1 (AID 493106). Note: potency is the fitted concentration of half-maximal effect. Particulars: luminescence; series mostly up to 46.1 µM. The method, boiled down: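 HEK293T cells expressing luciferase-tagged ELG1 were exposed to compound or DMSO vehicle for 16 hr at 37 °C, 5% CO2. Genotoxic stress raises ELG1 levels, so increased luciferase signal after ONE-Glo addition and 30 min at room temperature marks hits.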

In test [6] the target is ATPase family AAA domain-containing protein 5 (Homo sapiens) (UniProt Q96QE3). The test can be described thus: Validation screen for small molecules that inhibit ELG1-dependent DNA repair in human embryonic kidney (HEK293T) cells expressing luciferase-tagged ELG1 (AID 493107).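 Note: cells co-treated with the DNA-damaging agent 5-fluorouridine alongside compound; % is set by controls: 0 for no effect and ±100 for the full control effect; inhibitors lower the ELG1-luciferase luminescence signal; nearly all actives have a fitted effect of over 70% in size.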 Particulars: HEK293T ELG1-luciferase level, luminescence, 5-fluorouridine co-treatment, 16 h; series mostly up to 46.1 µM. The method, boiled down:
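HEK293T cells expressing luciferase-tagged ELG1 were co-treated with 5-fluorouridine and compound or DMSO for 16 hr at 37 °C, 5% CO2. Luciferase activity was then read with ONE-Glo after 30 min at room temperature; suppressed signal indicates blocked ELG1 function.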

In test [7] the target is Thyrotropin-releasing hormone receptor (Homo sapiens) (UniProt P34981). Nature of the test: qHTS for Small Molecule Agonists and Allosteric Enhancers of Human TRH Receptor: Validation Screen for Agonists (AID 493127;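 active = calcium activation more than 3 SD above the typical response in the agonist read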;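 note: intracellular calcium rise by fluo-8 fluorescence before TRH EC20 addition; 0% is about no effect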). Particulars: TRH receptor agonist cell assay; at 2 µM; stronger effect = higher value. In a few lines: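 TRHR-expressing cells were plated overnight in serum-containing medium, then loaded with fluo-8 calcium dye at room temperature for 30 min–1.5 h. After a 10 s baseline, compound was pin-transferred and calcium fluorescence (ex 480/em 530) read kinetically for agonist response.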
Thyrotropin-releasing hormone receptor (Homo sapiens), sequence (P34981 whole entry, looked up): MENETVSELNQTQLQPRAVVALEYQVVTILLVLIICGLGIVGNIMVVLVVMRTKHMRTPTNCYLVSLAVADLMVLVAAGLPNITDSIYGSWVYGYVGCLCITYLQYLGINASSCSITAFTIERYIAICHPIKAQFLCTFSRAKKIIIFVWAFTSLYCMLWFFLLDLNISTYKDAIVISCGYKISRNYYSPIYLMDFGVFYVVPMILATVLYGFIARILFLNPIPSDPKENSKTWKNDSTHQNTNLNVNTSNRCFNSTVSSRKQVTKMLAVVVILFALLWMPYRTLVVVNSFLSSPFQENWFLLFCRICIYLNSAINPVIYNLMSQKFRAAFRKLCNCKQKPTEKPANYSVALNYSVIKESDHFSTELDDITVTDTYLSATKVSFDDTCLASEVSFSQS

Test [8] is described as follows: Nrf2 qHTS screen for inhibitors: Validation (AID 493153; active = well fitted inhibition curve with a large enough effect in the main read-out, with a control signal flat, not every such curve was filed as active). Particulars: A549 ARE-Fluc reporter, 18-24 h; Potency: luciferase luminescence; viability change: measured here: cytotoxicity max response; luciferase luminescence, at 46.1 µM (top of the series). In a few lines: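 A549 cells carrying an ARE-driven firefly luciferase reporter, in 5% FBS OPTI-MEM, were treated with compounds in concentration-response for 18-24 h at 37°C. Viability was read by CellTiter-Fluor fluorescence, then Nrf2 activity by luciferase luminescence.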

Structures are written as SMILES. Records with an inconclusive call do not appear. The source made the active and inactive calls. Unless noted, calls come from the whole dose curve; as a rule, active = well fitted curve in the direction sought with a large enough effect; inconclusive = small, poorly fitted or top-dose-only effect, or another doubt; inactive = no such curve, though single readings can be large; an effect the other way counts as inactive or inconclusive.

ATPase family AAA domain-containing protein 5 (Homo sapiens), sequence (Q96QE3 whole entry, looked up, the tested form may be a part): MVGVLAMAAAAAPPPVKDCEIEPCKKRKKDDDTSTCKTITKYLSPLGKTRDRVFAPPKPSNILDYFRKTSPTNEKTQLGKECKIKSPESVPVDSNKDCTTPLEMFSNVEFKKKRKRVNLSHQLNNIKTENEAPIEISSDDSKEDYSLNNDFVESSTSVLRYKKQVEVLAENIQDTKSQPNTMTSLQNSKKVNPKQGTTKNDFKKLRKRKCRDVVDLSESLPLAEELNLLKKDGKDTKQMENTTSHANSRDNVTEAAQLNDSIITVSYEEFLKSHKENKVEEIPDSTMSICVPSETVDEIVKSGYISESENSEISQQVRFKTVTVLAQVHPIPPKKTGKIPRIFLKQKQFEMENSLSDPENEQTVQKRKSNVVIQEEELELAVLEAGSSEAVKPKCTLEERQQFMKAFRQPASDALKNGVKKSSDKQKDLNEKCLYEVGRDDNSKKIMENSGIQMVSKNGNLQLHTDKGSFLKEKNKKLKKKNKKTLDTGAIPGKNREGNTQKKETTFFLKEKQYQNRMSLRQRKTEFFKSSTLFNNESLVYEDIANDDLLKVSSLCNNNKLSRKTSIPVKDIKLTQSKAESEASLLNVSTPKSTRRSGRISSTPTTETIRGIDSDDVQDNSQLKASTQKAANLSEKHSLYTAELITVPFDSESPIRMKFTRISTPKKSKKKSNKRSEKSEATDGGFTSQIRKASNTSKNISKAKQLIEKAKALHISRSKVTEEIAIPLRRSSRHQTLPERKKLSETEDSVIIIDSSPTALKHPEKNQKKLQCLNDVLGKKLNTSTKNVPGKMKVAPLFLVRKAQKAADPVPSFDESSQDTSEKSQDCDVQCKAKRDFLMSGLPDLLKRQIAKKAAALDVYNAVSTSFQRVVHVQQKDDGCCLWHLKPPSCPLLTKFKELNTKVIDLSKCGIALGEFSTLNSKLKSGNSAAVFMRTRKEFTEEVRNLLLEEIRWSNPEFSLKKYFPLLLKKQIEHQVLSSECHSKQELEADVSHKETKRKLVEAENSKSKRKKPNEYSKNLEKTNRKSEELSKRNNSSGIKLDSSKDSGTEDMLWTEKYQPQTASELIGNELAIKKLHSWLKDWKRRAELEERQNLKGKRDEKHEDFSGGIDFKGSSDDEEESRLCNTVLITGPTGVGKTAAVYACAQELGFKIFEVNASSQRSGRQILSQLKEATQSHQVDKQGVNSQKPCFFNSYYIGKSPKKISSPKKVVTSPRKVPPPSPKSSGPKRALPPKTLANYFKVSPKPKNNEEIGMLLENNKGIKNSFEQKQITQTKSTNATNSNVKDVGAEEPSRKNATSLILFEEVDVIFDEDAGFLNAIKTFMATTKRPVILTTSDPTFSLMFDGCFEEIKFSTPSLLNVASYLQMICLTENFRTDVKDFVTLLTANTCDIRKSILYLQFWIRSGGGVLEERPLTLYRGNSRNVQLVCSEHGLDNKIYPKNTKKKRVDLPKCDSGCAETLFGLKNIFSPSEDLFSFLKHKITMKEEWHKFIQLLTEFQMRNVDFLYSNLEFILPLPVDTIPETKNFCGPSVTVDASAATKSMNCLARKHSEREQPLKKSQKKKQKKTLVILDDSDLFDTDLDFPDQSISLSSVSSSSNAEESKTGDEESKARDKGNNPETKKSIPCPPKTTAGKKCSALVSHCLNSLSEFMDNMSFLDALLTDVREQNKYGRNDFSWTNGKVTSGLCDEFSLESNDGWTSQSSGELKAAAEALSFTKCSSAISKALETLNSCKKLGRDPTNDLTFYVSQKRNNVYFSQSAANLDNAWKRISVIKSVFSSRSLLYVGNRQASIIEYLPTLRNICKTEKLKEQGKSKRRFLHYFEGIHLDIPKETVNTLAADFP
Thyrotropin receptor (Homo sapiens), sequence (P16473 whole entry, looked up): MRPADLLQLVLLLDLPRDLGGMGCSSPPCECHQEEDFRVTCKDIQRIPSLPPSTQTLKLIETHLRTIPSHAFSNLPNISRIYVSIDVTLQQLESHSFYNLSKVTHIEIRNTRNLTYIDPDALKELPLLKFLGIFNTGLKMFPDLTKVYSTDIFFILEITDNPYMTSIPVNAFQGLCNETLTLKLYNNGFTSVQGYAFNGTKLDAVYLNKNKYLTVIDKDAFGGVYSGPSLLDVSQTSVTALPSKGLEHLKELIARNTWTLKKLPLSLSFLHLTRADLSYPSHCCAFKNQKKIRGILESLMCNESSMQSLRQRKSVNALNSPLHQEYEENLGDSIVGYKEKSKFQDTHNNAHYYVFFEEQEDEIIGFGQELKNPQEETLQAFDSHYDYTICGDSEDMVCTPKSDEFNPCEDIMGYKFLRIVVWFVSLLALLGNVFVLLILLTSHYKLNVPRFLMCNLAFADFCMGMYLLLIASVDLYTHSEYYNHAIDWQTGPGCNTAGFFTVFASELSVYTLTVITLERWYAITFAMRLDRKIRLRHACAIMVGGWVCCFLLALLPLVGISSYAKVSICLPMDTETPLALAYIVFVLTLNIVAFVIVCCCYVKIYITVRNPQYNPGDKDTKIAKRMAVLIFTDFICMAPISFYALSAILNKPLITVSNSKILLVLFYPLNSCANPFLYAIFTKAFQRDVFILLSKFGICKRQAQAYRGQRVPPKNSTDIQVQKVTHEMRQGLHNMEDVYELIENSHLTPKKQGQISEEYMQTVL

In the case of `NCCCCN=C(N)N`, the outcome in test [1] was inactive. Further, the Potency result in test [2], in test [3], in test [4], in test [5], in test [6] and in test [8] was “inactive” each time. Moreover, the activation in test [7] was 0.812% (inactive). The viability change in test [8] is -0.37%.
With `C=CC[C@H](N)C(=O)O`, the outcome in test [1] was inactive. Also, the Potency entry in test [2], in test [3], in test [4], in test [5], in test [6] and in test [8] was “inactive” each time. In addition, the activation in test [7] was -3.19% (inactive). In addition, in test [8], the viability change was -2.69%.
For the compound `CCN1C(=O)C=CC1=O`, the result in test [1] was inactive. For the same compound, the Potency result in test [2], in test [3], in test [4], in test [5], in test [6] and in test [8] was “inactive” throughout. Further, in test [7], the activation was 1.12% (inactive). Further, the viability change in test [8] was determined as 1.81%.
For `CCOC(=O)C12CC1/C(=N/O)c1ccccc1O2` (centres undefined), the result in test [1] was inactive. Moreover, the Potency entry in test [2], in test [3], in test [4], in test [5], in test [6] and in test [8] was “inactive” each time. Besides, in test [7], the activation was -3.94% (inactive). Moreover, the viability change in test [8] amounted to 1.91%.
Turning to `Cc1nc(N=Nc2ccc(C(=O)O)cc2)c(COP(=O)(O)O)c(C=O)c1O`, the result in test [1] was inactive. The Potency result in test [2], in test [3], in test [4], in test [5], in test [6] and in test [8] was “inactive” throughout. Also, the activation in test [7] was 0.125% (inactive). Also, in test [8], the viability change is -9.24%.
For `CC(C)Cn1c(=O)n(C)c(=O)c2[nH]cnc21`, in test [1], the result was inactive. For the same compound, the Potency result in test [2], in test [3], in test [4], in test [5], in test [6] and in test [8] was “inactive” in each case. Also, the activation in test [7] is 0.875% (inactive). In addition, the viability change in test [8] stood at 1.08%.
`CC(=O)NCCc1c[nH]c2ccc(O)cc12`: in test [1], the result was inactive. Besides, the Potency entry in test [2], in test [3], in test [4], in test [5], in test [6] and in test [8] was “inactive” each time. In addition, the activation in test [7] was 1.31% (inactive). In test [8], the viability change was -0.372%.
On to `CCN(CC)CCOC(=O)c1cc(Cl)c(N)cc1OC`, for which the outcome in test [1] was inactive. In addition, the Potency result in test [2], in test [3], in test [4], in test [5], in test [6] and in test [8] was “inactive” each time. For the same compound, the activation in test [7] was 1.5% (inactive). Further, in test [8], the viability change stood at 2.46%.
Regarding `C#CCn1c(=O)c2c(ncn2C)n(C)c1=O`, the result in test [1] was inactive. Besides, the Potency entry in test [2], in test [3], in test [4], in test [5], in test [6] and in test [8] was “inactive” in each case. For the same compound, the activation in test [7] was 0.938% (inactive). The viability change in test [8] amounted to 4.85%.
`CCC1(O)CC2CN(CCc3c([nH]c4ccccc34)[C@@](C(=O)OC)(c3cc4c(cc3OC)N(C=O)C3[C@]45CCN4CC=C[C@@](CC)([C@@H](OC(C)=O)[C@]3(O)C(=O)OC)[C@H]45)C2)C1` (some centres undefined): the outcome in test [1] was inactive. Besides, the Potency entry in test [2], in test [3] and in test [4] was “inactive” throughout. In addition, in test [5], the Potency is 920 nM (active). Further, the activation in test [7] was 0.188% (inactive).
For the compound `O=S(=O)(c1cccc2c(Cl)cccc12)N1CCCNCC1`, the result in test [1] was inactive. Moreover, the Potency entry in test [2], in test [3], in test [4], in test [5] and in test [8] was “inactive” each time. In test [7], the activation is 1.56% (inactive). For the same compound, the viability change in test [8] was 2.63%.
As for `Oc1cc(O)c2c(c1)O[C@H](c1ccc(O)c(O)c1)[C@@H](O)C2`, the result in test [1] was inactive. The Potency entry in test [2], in test [3], in test [4], in test [5], in test [6] and in test [8] was “inactive” each time. In addition, the viability change in test [8] stood at 1.23%.
With `C[N+](C)(C)CC=O`, the outcome in test [1] was inactive. The Potency result in test [2], in test [3], in test [4], in test [5], in test [6] and in test [8] was “inactive” in each case. The viability change in test [8] turned out to be 2.93%.
Take `NC(=O)CNCCC(c1ccccc1)c1ccccc1`: the result in test [1] was inactive. For the same compound, the Potency result in test [2], in test [3], in test [4], in test [5], in test [6] and in test [8] was “inactive” in each case. Moreover, the viability change in test [8] was found to be 12.7%.
As to `CC(=O)N[C@@H](Cc1c[nH]c2ccccc12)C(=O)OCc1cc(C(F)(F)F)cc(C(F)(F)F)c1`, the outcome in test [1] was inactive. The Potency result in test [2], in test [3], in test [4], in test [5], in test [6] and in test [8] was “inactive” throughout. In addition, in test [8], the viability change was found to be 0.548%.
As to `O=c1oc(Cl)c(Cl)c2ccccc12`, in test [1], the outcome was inactive. Moreover, the Potency result in test [2], in test [3], in test [4], in test [5] and in test [8] was “inactive” in each case. Further, in test [7], the activation is -4.69% (inactive). Besides, in test [8], the viability change was -4.81%.
As for `COc1cc2c(CCNC(C)=O)c[nH]c2cc1O`, the result in test [1] was inactive. Further, the Potency entry in test [2], in test [3], in test [4], in test [5] and in test [8] was “inactive” in each case. Further, in test [7], the activation is 0.875% (inactive). In addition, in test [8], the viability change is -0.977%.
Regarding `Cn1cc(C(=O)OCC2CCN(CCNS(C)(=O)=O)CC2)c2ccccc21`, the result in test [1] was inactive. The Potency entry in test [2], in test [3], in test [4], in test [5], in test [6] and in test [8] was “inactive” in each case. For the same compound, the activation in test [7] is 0.688% (inactive). For the same compound, the viability change in test [8] was -0.747%.
As to `Cn1c(=O)c2c(nc(/C=C/c3cccc(Cl)c3)n2C)n(C)c1=O`, the result in test [1] was inactive. Further, the Potency entry in test [2], in test [3], in test [4], in test [5], in test [6] and in test [8] was “inactive” in each case. In test [8], the viability change was found to be 3.93%.
As to `O=C1Cc2c([nH]c3ccc(Br)cc23)-c2ccccc2N1`, in test [1], the result was inactive. Also, the Potency entry in test [2], in test [3], in test [4] and in test [8] was “inactive” each time. Further, the Potency in test [5] is 411 nM (active). In test [7], the activation is 9.25% (inactive). For the same compound, in test [8], the viability change stood at 3.96%.
As for `O=C(c1ccc2c(c1)OCCO2)N1CCCCC1`, in test [1], the outcome was inactive. The Potency result in test [2], in test [3], in test [4], in test [5] and in test [8] was “inactive” throughout. Besides, the activation in test [7] is -0.312% (inactive). Also, in test [8], the viability change stood at 1.66%.
Regarding `O=c1onc2n1-c1cc(Br)ccc1OC2`, the outcome in test [1] was inactive. For the same compound, the Potency entry in test [2], in test [3], in test [4], in test [5], in test [6] and in test [8] was “inactive” in each case. Also, the activation in test [7] is 1.75% (inactive). Further, the viability change in test [8] was -3.61%.
`N[C@@H](CS(=O)O)C(=O)O`: in test [1], the outcome was inactive. The Potency entry in test [2], in test [3], in test [4], in test [5], in test [6] and in test [8] was “inactive” in each case. For the same compound, in test [7], the activation was 0.688% (inactive). In addition, the viability change in test [8] was -0.201%.
